The list is not random: actives were taken first. Their share in the collection is about 4.1%.
hgDAF12 agonist = activates the H. glycines DAF-12 receptor ligand-binding domain; activation, % at 6.8 µM; 1.8% of 370,000 active; AID 687014; HEK293 GAL4-hgDAF12 UAS-luciferase reporter, agonist luminescence; normalized to butyrate control;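 active = activation above a cutoff set at the mean of all screened compounds plus 3 SD, cut at about 10% in these data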
DAX1 inh-1 = inhibits human nuclear receptor DAX1; inhibition, % at 6.75 µM; AID 504766; P51843; 0.99% of 340,000 active; HEK293 Gal4-DAX1 luciferase reporter, luminescence;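 active = inhibition above the mean over all tested compounds plus 3 SD, cut at about 4.2% in these data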;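 also: inhibition shows as a rise in luminescence from relieved DAX1 repression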
Target sequence (P51843 207-470 limits assumed): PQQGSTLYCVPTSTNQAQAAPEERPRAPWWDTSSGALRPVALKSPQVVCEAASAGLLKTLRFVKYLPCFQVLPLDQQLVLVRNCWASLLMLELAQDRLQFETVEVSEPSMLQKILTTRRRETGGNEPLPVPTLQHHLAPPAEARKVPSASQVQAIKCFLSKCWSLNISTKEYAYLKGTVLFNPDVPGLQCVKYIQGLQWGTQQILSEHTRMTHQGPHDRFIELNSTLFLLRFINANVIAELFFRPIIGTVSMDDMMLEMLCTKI
hcDAF12 agonist = activates DAF-12 receptor from parasite H. contortus. activation, % at 6.8 µM. HEK293 hcDAF-12 lit1-tk-luc reporter, luminescence; 0% DMSO, 100% Δ7-dafachronic acid. AID 652067. 1.4% of 370,000 active;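 active = activation above the mean of all tested compounds plus 3 SD, cut at about 5.5% in these data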
DAX1 inh-2 = DAX1 (NR0B1) inhibition, primary screen. 1.1% of 370,000 active. inhibition, % at 6.8 µM. HEK293T StAR-luciferase reporter, SF-1/DAX-1 repression relief. AID 652010;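 active = inhibition above the mean over all tested compounds plus 3 SD, cut at about 3.6% in these data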;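 also: higher inhibition means more luminescence from relief of DAX-1 repression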
ssDAF12 agonist = S. stercoralis DAF-12 activation, primary screen | HEK293 ssDAF-12/GRIP1 lit1-tk-luc reporter, luminescence; % of 3 µM dafachronic acid response | 1% of 370,000 active | activation, % at 6.8 µM;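 active = activation above the mean over all tested compounds plus 3 SD, cut at about 0.9% in these data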
Of the large screens only hits and unclear results are named; the others gave an inactive call.

COc1ccc(CCNC(=O)C/C(C)=N/NC(=O)C23CC4CC(CC(C4)C2)C3)cc1OC	ssDAF12 agonist 0.9
OCC1OC(C(N=Nc2ccccc2)=NNc2ccccc2)C(O)C1O (configuration not stated)	none (no result: DAX1 inh-1)
NC(Cc1ccc2nsnc2c1)C(=O)O (configuration not stated)	ssDAF12 agonist 2.9
CC1(C)OC(=O)C2=C(CC(CCc3ccccc3)OC2c2cccc(C(F)(F)F)c2)O1 (configuration not stated)	none (no result: DAX1 inh-1)
COc1cc(/C=C/C(=O)OC(C)C(=O)NC2CCCCC2C)cc(Cl)c1OC (configuration not stated)	DAX1 inh-1 6.9
CN1C2=N[C@@H](c3ccc4c(c3)OCO4)CC(=O)N2/C(=C\c2ccccc2)[C@@H]1c1ccccc1	none (no result: DAX1 inh-1, DAX1 inh-2)
CCOC(=O)N(C)C[C@H]1OCc2cnnn2CCCC(=O)N([C@H](C)CO)C[C@@H]1C	none (no result: DAX1 inh-1)
COC(=O)[C@]12C[C@H](CC(=O)NCCCN3CCCC3=O)C(=O)N(CCC3=CCCCC3)C1=C[C@H](COCc1ccccc1)O[C@@H]2C	none (no result: DAX1 inh-1)
c1cnc(Sc2ccc3nnnn3n2)nc1	ssDAF12 agonist 1.3
O=C(Nn1cnnc1)c1ccc(Cl)c(Cl)c1	DAX1 inh-1 6.2
Cc1cc(-n2c(C)cc(C(=O)CN3C(=O)NC4(CCCC4)C3=O)c2C)no1	DAX1 inh-1 5.9
COc1cccc(CCc2nnc(CCC(=O)NCCC3CCCCO3)o2)c1 (configuration not stated)	none
O=C(CSc1nnc2c3ccccc3c3ccccc3c2n1)Nc1ccccc1F	hcDAF12 agonist 5.8
C#CCCCN([C@@H](CC(C)C)C(=O)OC)S(=O)(=O)c1ccc(F)cc1Br	none (no result: DAX1 inh-1)
COC(=O)C1=C(C)N(C)C(=NCc2ccccc2C(F)(F)F)NC1c1ccc(C(F)(F)F)cc1 (configuration not stated)	none (no result: DAX1 inh-1)
CC/C(=N/NC(=O)c1ccc(Br)o1)c1ccc(Cl)cc1	hgDAF12 agonist 12
O=C(Cc1cn(Cc2ccccc2)c2ccccc12)Nc1ccc(Nc2cccnc2)c(Br)c1	none (no result: DAX1 inh-1)
O=C(NCC(O)CN1CCOCC1)c1ccc([N+](=O)[O-])cc1 (configuration not stated)	DAX1 inh-1 6.2
O=c1oc2ccccc2cc1-c1nc(-c2cccs2)cs1	hcDAF12 agonist 6.1, ssDAF12 agonist 0.9
COc1cc(NC(=O)C2CCCN2S(=O)(=O)c2cccc3cccnc23)cc(OC)c1OC (configuration not stated)	DAX1 inh-1 4.6
O=C(Nc1ccccc1C(F)(F)F)OC1CC2CC1[C@H]1CCCCN1C2 (some centres not stated)	none (no result: DAX1 inh-1)
Clc1cccc(Cc2c(-c3ccco3)nc3c4ccccc4ccn23)c1	none (no result: DAX1 inh-1)
CNC(=O)CC1C(=O)N(c2ccc(Cl)cc2)C(=S)N1NC(=O)c1cccc(F)c1 (configuration not stated)	none
CCn1cc(C(=O)N2CCN(c3ccccc3OC)CC2)c2cc(OC)c(OC)cc2c1=O	DAX1 inh-1 4.4
C[C@@H]1ON(C)[C@H]2C[C@H]3c4[nH]c5c(-c6ccc(C(F)(F)F)cc6)cccc5c4CCN3C(=O)[C@@H]12	none (no result: DAX1 inh-1)
CCN(CC)C(=O)CC[C@@H]1CC[C@]2(CCCN(S(=O)(=O)c3ccccc3)C2)O1	none (no result: DAX1 inh-1)
Cc1cc2c(cc1C)/C(=N/NC(=O)c1ccccn1)CCC2	hgDAF12 agonist 11 (no result: DAX1 inh-1)
CC(=O)Nc1sc2c(c1-c1cc3ccccc3o1)CCNC2	none (no result: DAX1 inh-1, DAX1 inh-2)
CC(C)(C)NC(=O)CSc1nnc(-c2ccccn2)n1-c1ccccc1	DAX1 inh-1 4.4
N#Cc1ccc(S(=O)(=O)N2CCCc3nc(-c4ccc(F)cc4)ccc32)cc1	ssDAF12 agonist 1.7 (no result: DAX1 inh-1)
O=C(O)Cc1c[nH]c2ccccc12	none
COc1ccc(/C=N/Nc2ccccc2C(=O)O)cc1Cn1cc([N+](=O)[O-])cn1	ssDAF12 agonist 1.1
NC(=O)CSc1nc2sc(-c3ccccc3)cc2c(=O)n1N	none
CCCCc1ccc(NC(=O)N[C@@H](C)C(=O)O)cc1	none
Cc1nc(NC(=O)c2ccc(Br)o2)ccc1Br	DAX1 inh-2 4.0
O=C(C[n+]1cc(-c2ccc(Cl)cc2)n2c1CCC2)Nc1nc(-c2ccccc2)cs1	DAX1 inh-1 4.8
CCCN1CCC(=O)N(CCOc2ccccc2)CC1	none
CN[C@H]1C[C@H]2c3cc(-c4ccc5c(c4)OCO5)ccc3CCN2C[C@H]1[C@H](C)O	none (no result: DAX1 inh-1)
Cc1cccn2c(=O)c3cc(C(=O)N4CCCC(C)C4)sc3nc12 (configuration not stated)	ssDAF12 agonist 1.2
O=C(N[C@@H](Cc1cccnc1)C(=O)N1CCC[C@H]1C(=O)NC1CCCC1)C1CCCC1	none (no result: DAX1 inh-1)
COc1cccc(-c2sc3ccc(OC)cc3c2-c2cnc(N3CCOCC3)nc2)c1	hgDAF12 agonist 10.9 (no result: DAX1 inh-1)
CCOC(=O)[C@]12CCCC3=C1N(CCC3)C(=O)[C@@H](CC(=O)N1CCOCC1)C2	none (no result: DAX1 inh-1)
COc1cccc(/C=N/c2oc(-c3ccccc3)cc2C#N)c1O	none
COc1ccc(C(=O)CN2C(=O)COc3ccccc32)cc1	none
CC(C)c1ccc(NC(=O)CCNC(=O)N2CC(=O)Nc3ccccc32)cc1	DAX1 inh-2 3.9
COc1ccc(-n2c(SCC(=O)NC3CCCCCC3)nnc2-c2ccncc2)cc1	none (no result: DAX1 inh-1)
COc1ccc(/C=C/c2ccc3ccccc3[n+]2C)cc1OC	none (no result: hgDAF12 agonist, hcDAF12 agonist, DAX1 inh-2, ssDAF12 agonist)
O=C(NCc1ccccc1CN1CCCC1)C1CCN(C(=O)c2ccc(F)cc2)CC1	DAX1 inh-2 3.8
CC(=O)Nc1ccc(-c2cc3ccccc3o2)cc1	DAX1 inh-1 4.5, ssDAF12 agonist 0.9
N#CCSc1ccccc1NC(=O)CN1C(=O)C2CC=CCC2C1=O (configuration not stated)	ssDAF12 agonist 2.3
O=C(COC(=O)/C=C/c1ccc2c(c1)OCO2)Nc1ccccc1	none
COC(=O)[C@@H]1C[C@@]2(c3ccccc3)c3ccccc3N(S(=O)(=O)c3ccccc3)[C@H]2N1C(=O)CNC/C=C(\C)CCC=C(C)C	none (no result: DAX1 inh-1)
O=C(NCC1CCCCC1)c1ccc(F)cc1Cl	DAX1 inh-1 7.4
O=C(c1cc(COc2c(F)cccc2F)on1)N1C[C@H]2CC[C@H]1C2	hgDAF12 agonist 11
Cc1ccc(C(=O)/C=C/N(C)C)cn1	DAX1 inh-1 6.8
Cc1ccc(-c2nc3cc(C)c(Br)c(C)n3c2Cc2ccsc2)cc1	DAX1 inh-2 3.7, ssDAF12 agonist 1.5 (no result: DAX1 inh-1)
C/C(CC(=O)Nc1ccc(Br)cc1)=N\NC(=O)c1cccc(O)c1	DAX1 inh-1 5.7
OCc1c[nH]c2ccccc12	hcDAF12 agonist 6.0
Cn1c(-c2nnn(-c3ccc(F)cc3)n2)cc2ccccc21	hcDAF12 agonist 12.3 (no result: DAX1 inh-1)

Source: PubChem BioAssay
